19 molecules from the supplement of paper PMC13380429 can be followed below.

A number with no mark means an inactive call.

For the assay, the system named is Vero E6 infected with SARS-CoV-2. Kind of assay: inhibition of SARS-CoV-2 cytopathic effect; higher = more antiviral protection, active = above 15. Particulars: 48 h.

Regarding `O=c1c2ccccc2oc2ccccc12` [xanthone], the “inhibition of SARS-CoV-2 cytopathic effect” value (“inhibition” for short) by setting is: (1 nM) 1.22%; (8.33 nM) 1.53%; (100 nM) 1.84%; (833.33 nM) -0.86%; (10000 nM) -3.12%.

`Cc1ccccc1N(C)C(=O)c1ccc([S+]([O-])c2nccs2)c([N+](=O)[O-])c1` (stereo not given): the “inhibition” value (1 nM) is -0.08%; the “inhibition” value (8.33 nM) was -0.71%; the “inhibition” value (100 nM) was 1.56%; the “inhibition” value (833.33 nM) was 16.5% (active); the “inhibition” value (10000 nM) was 12.2%.

As for `CC1(C)CC(Oc2ccc(-c3ccc(-c4cn[nH]c4)cc3O)nn2)CC(C)(C)N1`, the “inhibition” value is, setting by setting: (1 nM) 1.13%; (8.33 nM) 0.25%; (100 nM) 2.2%; (833.33 nM) -9.03%; (10000 nM) -14.9%.

`c1ccc2nc(N3CCNCC3)ccc2c1` [quipazine]: the “inhibition” value is, setting by setting: (1 nM) 2.16%; (8.33 nM) -1.97%; (100 nM) -0.43%; (833.33 nM) 1.22%; (10000 nM) -2.16%.

In the case of `O=C(NC1CCC1)c1ccc(C#Cc2cccc(F)c2)nc1`, the “inhibition” value by setting is: (1 nM) 0.19%; (8.33 nM) -1.61%; (100 nM) -2.31%; (833.33 nM) -1.49%; (10000 nM) 2.23%.

`CN1CCc2c(c3ccccc3n2Cc2ccc(C(=O)NO)cc2)C1` [tubastatin-A]: the “inhibition” value was -0.32% (1 nM); 0.16% (8.33 nM); 1.09% (100 nM); -1.27% (833.33 nM); -6.46% (10000 nM).

As to `CCN(CC)CCN[C@@H](C(=O)OCCC(C)C)c1ccccc1` [camylofine-chlorhydrate], the “inhibition” value is, setting by setting: (1 nM) -0.61%; (8.33 nM) -0.68%; (100 nM) -1.25%; (833.33 nM) 0.17%; (10000 nM) -1.1%.

For the molecule `CC(=O)[C@]1(O)Cc2c(O)c3c(c(O)c2[C@@H](O[C@H]2C[C@H](N)[C@H](O)[C@H](C)O2)C1)C(=O)c1ccccc1C3=O` [idarubicin], the “inhibition” value reads like this: (1 nM) -0.73%; (8.33 nM) 1.96%; (100 nM) -0.94%; (833.33 nM) -13.1%; (10000 nM) -6.65%.

For `Cn1c(=O)c2c(ncn2CCOC(=O)C(C)(C)Oc2ccc(Cl)cc2)n(C)c1=O` [etofylline-clofibrate], the “inhibition” value by setting is: (1 nM) 4.94%; (8.33 nM) 3.79%; (100 nM) 1.68%; (833.33 nM) 2.56%; (10000 nM) -0.53%.

As to `c1ccc(-c2n[nH]c3c2oc2ccccc23)cc1`, the “inhibition” value by setting is: (1 nM) -0.45%; (8.33 nM) -5.74%; (100 nM) 1%; (833.33 nM) 2.4%; (10000 nM) -0.82%.

For `CN(C)C(=S)SC(=S)N(C)C` [tetramethylthiuram-monosulfide], the “inhibition” value (1 nM) was -5.07%; the “inhibition” value (8.33 nM) was -6.29%; the “inhibition” value (100 nM) was -7.33%; the “inhibition” value (833.33 nM) is 11.9%; the “inhibition” value (10000 nM) is 10%.

Regarding `CN1CC(=O)NC1=N` [creatinine], the “inhibition” value (1 nM) was 1.26%; the “inhibition” value (8.33 nM) was 1.05%; the “inhibition” value (100 nM) is -2.37%; the “inhibition” value (833.33 nM) is 1.18%; the “inhibition” value (10000 nM) was -1.05%.

Regarding `COc1cc2c(cc1OC)[C@@H]1Cc3ccc(OC)c(OC)c3CN1CC2` [rotundine], the “inhibition” value (1 nM) is -0.42%; the “inhibition” value (8.33 nM) is -2.68%; the “inhibition” value (100 nM) was -1.22%; the “inhibition” value (833.33 nM) was 4.97%; the “inhibition” value (10000 nM) was 3.54%.

For the molecule `CC1=C(CC(=O)O)c2cc(F)ccc2/C1=C\c1ccc([S+](C)[O-])cc1` (stereo not given) [sulindac], the “inhibition” value was -0.99% (1 nM); -2.82% (8.33 nM); -1.46% (100 nM); -0.62% (833.33 nM); -2.36% (10000 nM).

On to `Cc1cc(C(=CNc2ccc(Cl)cc2)C(=O)Nc2ccc(Cl)cc2)on1`, for which the “inhibition” value (1 nM) is -1.14%; the “inhibition” value (8.33 nM) is -1.99%; the “inhibition” value (100 nM) is -2%; the “inhibition” value (833.33 nM) is -0.86%; the “inhibition” value (10000 nM) is 0.28%.

Regarding `C[N+]1(C)[C@@H]2C[C@@H](OC(=O)C(O)(c3cccs3)c3cccs3)C[C@H]1[C@@H]1O[C@@H]12` [tiotropium], the “inhibition” value (1 nM) is 0.89%; the “inhibition” value (8.33 nM) was -2.54%; the “inhibition” value (100 nM) is -2.45%; the “inhibition” value (833.33 nM) is -5.08%; the “inhibition” value (10000 nM) was -3.35%.

On to `O=C(OCCN1CCCCC1)c1c[nH]c2ccccc12`, for which the “inhibition” value was 0.38% (1 nM); 2.59% (8.33 nM); 1.63% (100 nM); -1.42% (833.33 nM); -6.53% (10000 nM).

In the case of `CC1(C)C(=O)N(CCN2CCC(C(=O)c3ccc(F)cc3)CC2)c2ccccc21`, the “inhibition” value is -2.5% (1 nM); 0.34% (8.33 nM); -1.18% (100 nM); -0.38% (833.33 nM); 0.46% (10000 nM).

Take `COc1cc(C(=O)NC2CCCNC2)cc(OC)c1OC` (stereo not given) [troxipide]: the “inhibition” value runs as follows: (1 nM) 0.11%; (8.33 nM) -0.47%; (100 nM) 1.46%; (833.33 nM) -0.19%; (10000 nM) 2.03%.
